Test results from PubChem BioAssay (NCI).
This is part of a sample that, as a whole, favours compounds with a hit. Of some 83,000 tested, about 20% had one in any assay.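 A percent growth of 40 corresponds to 60% growth inhibition; 0 means no net growth; -100 means all cells died. Active threshold: below 10.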 Activity calls are given as the source filed them.

Columns and labels:
Test in all cases: NCI-60 one-dose screen, 48 h (100 = growth as untreated, 0 = no growth, -100 = all killed)
Conditions in all cases: 10 µM unless noted
T-47D breast = system: T-47D breast
BT-549 breast = system: BT-549 breast
MDA-MB-435 melanoma = system: MDA-MB-435 melanoma
SW-620 colon = system: SW-620 colon
MCF7 breast = system: MCF7 breast
HCT-116 colon = system: HCT-116 colon
HCC-2998 colon = system: HCC-2998 colon
KM12 colon = system: KM12 colon

Measured: growth

CC(C)C[C@H](NC(=O)[C@H](Cc1ccccc1)n1ccc(N2CCCCC2)cc1=O)B(O)O
inactive: BT-549 breast 31.3% | MCF7 breast 31.3%
active: T-47D breast -20.4% | MDA-MB-435 melanoma -66% | SW-620 colon 6.5% | HCT-116 colon 2.64% | HCC-2998 colon -36.9% | KM12 colon 1.6%

COc1cc(-c2nc(-c3nc4ccccc4[nH]3)cc3c2[nH]c2ccccc23)cc(OC)c1OC
inactive: T-47D breast 25% | BT-549 breast 27% | MDA-MB-435 melanoma 31.1% | SW-620 colon 56.5% | MCF7 breast 42.6% | HCT-116 colon 23% | HCC-2998 colon 57.3% | KM12 colon 18.7%

CN(C)c1ccc(C2CC(c3ccccc3)=NN2/C=C2\SC(=O)NC2=O)cc1 (stereo unspecified)
inactive: T-47D breast 86.7% | BT-549 breast 87% | MDA-MB-435 melanoma 83.1% | SW-620 colon 83.9% | MCF7 breast 65.4% | HCT-116 colon 85.9% | HCC-2998 colon 101% | KM12 colon 82.2%

COc1ccc(-c2nnc(COc3ccc(NS(=O)(=O)c4ccc(OC)cc4)cc3F)o2)cc1
inactive: T-47D breast 31.6% | BT-549 breast 84.7% | MDA-MB-435 melanoma 81.4% | SW-620 colon 94.3% | MCF7 breast 69.5% | HCT-116 colon 67.2% | HCC-2998 colon 93.1% | KM12 colon 73.4%

Cc1cc(C(=O)CSc2nc3ccccc3c(=O)[nH]2)c(C)n1C
inactive: T-47D breast 79.9% | BT-549 breast 89.8% | MDA-MB-435 melanoma 101% | SW-620 colon 102% | MCF7 breast 95.1% | HCT-116 colon 106% | HCC-2998 colon 72.9% | KM12 colon 96.7%

c1ccc2c(c1)Oc1ccccc1C2C1c2ccccc2Oc2ccccc21
inactive: T-47D breast 81.4% | BT-549 breast 106% | MDA-MB-435 melanoma 99.4% | SW-620 colon 97.7% | MCF7 breast 95.4% | HCT-116 colon 84.2% | HCC-2998 colon 99.9% | KM12 colon 95.2%

Cc1cnc(NC(=O)C(Cc2ccccc2)NC(=O)c2ccccc2)s1 (stereo unspecified)
inactive: T-47D breast 87.3% | BT-549 breast 88.4% | MDA-MB-435 melanoma 13.2% | SW-620 colon 80.3% | MCF7 breast 46.2% | HCT-116 colon 49.7% | HCC-2998 colon 73.3% | KM12 colon 60.2%

CCOC(=O)C1=C(CSC(=S)N(C2CCCCC2)C2CCCCC2)N(C)C(=O)NC1c1ccccc1 (stereo unspecified)
inactive: T-47D breast 50.2% | BT-549 breast 66.3% | MDA-MB-435 melanoma 58.1% | SW-620 colon 37.2% | MCF7 breast 46.4% | HCT-116 colon 26.2% | HCC-2998 colon 71.9% | KM12 colon 55.7%

c1cncc(CNc2ccccc2-c2nnc(Nc3ccc4c(c3)OCCO4)o2)c1
inactive: T-47D breast 73.6% | BT-549 breast 16.6% | SW-620 colon 23.2% | MCF7 breast 20.9%
active: MDA-MB-435 melanoma -20.3% | HCT-116 colon 9.5% | HCC-2998 colon 9.58% | KM12 colon 3.03%

CCC(c1cccc(Br)c1)C(C(=O)O)c1ccc(OC)cc1 (stereo unspecified)
inactive: T-47D breast 108% | BT-549 breast 113% | MDA-MB-435 melanoma 29.9% | SW-620 colon 93.2% | MCF7 breast 93% | HCT-116 colon 112% | HCC-2998 colon 93.5% | KM12 colon 83.3%

COc1cc(C2CC(c3c(C)[n+]([O-])c4ccccc4[n+]3[O-])=NN2)cc(OC)c1OC (stereo unspecified)
inactive: T-47D breast 95.4% | BT-549 breast 104% | MDA-MB-435 melanoma 95.6% | SW-620 colon 101% | MCF7 breast 91.8% | HCT-116 colon 104% | HCC-2998 colon 76.1% | KM12 colon 104%

CSc1nc(-c2cc3ccccc3o2)cc(-c2ccc(Cl)cc2)c1C#N
inactive: T-47D breast 24.7% | BT-549 breast 115% | MDA-MB-435 melanoma 111% | SW-620 colon 71.1% | MCF7 breast 14% | HCT-116 colon 58.8% | HCC-2998 colon 85.6% | KM12 colon 40.4%

COc1cc(OC)c(C(=O)/C=C/c2cccc(C(F)(F)F)c2)c(OC)c1
active: BT-549 breast -2.51% | SW-620 colon 0.796% | HCT-116 colon 2.79%
inactive: T-47D breast 16.4% | MDA-MB-435 melanoma 16.2% | MCF7 breast 17% | HCC-2998 colon 29.1% | KM12 colon 11%

CCOC(=O)CC/C(C)=N\Nc1ccc([N+](=O)[O-])cc1
inactive: T-47D breast 41.8% | BT-549 breast 82.4% | MDA-MB-435 melanoma 28.4% | SW-620 colon 57.2% | MCF7 breast 79.9% | HCT-116 colon 48.7% | HCC-2998 colon 60.4% | KM12 colon 22.2%

Cc1ccc2nc(SCn3nnc4ccccc4c3=O)[nH]c2c1
inactive: T-47D breast 97% | BT-549 breast 105% | MDA-MB-435 melanoma 101% | SW-620 colon 90.6% | MCF7 breast 87.2% | HCT-116 colon 97.1% | HCC-2998 colon 95.5% | KM12 colon 161%

COc1ccc(-c2nc(-c3nc4ccc(F)cc4[nH]3)cc3c2[nH]c2ccccc23)cc1
inactive: T-47D breast 40.8% | BT-549 breast 41.8% | MDA-MB-435 melanoma 27.5% | SW-620 colon 48.3% | MCF7 breast 32.2% | HCT-116 colon 25.3% | HCC-2998 colon 30.9% | KM12 colon 23.4%

O=S(=O)(NCCCNc1cc(-c2cn(-c3ccccc3)nc2-c2cccc(O)c2)ccn1)c1cccc2ccccc12
inactive: T-47D breast 33.1% | BT-549 breast 37.1% | MDA-MB-435 melanoma 32.8% | SW-620 colon 22.5% | MCF7 breast 15.8% | HCT-116 colon 28.1% | KM12 colon 25.5%
active: HCC-2998 colon -71%

CCSc1nnc(NC(=O)COc2ccc(Cl)cc2C)s1
inactive: T-47D breast 96% | BT-549 breast 110% | MDA-MB-435 melanoma 84% | SW-620 colon 102% | MCF7 breast 91% | HCT-116 colon 103% | HCC-2998 colon 131% | KM12 colon 109%

CCCn1c(=S)sc2c(Cl)nc(C)nc21
inactive: T-47D breast 104% | BT-549 breast 42.9% | MDA-MB-435 melanoma 104% | SW-620 colon 102% | MCF7 breast 46.7% | HCT-116 colon 104% | HCC-2998 colon 111% | KM12 colon 104%

COc1ccc(S(=O)(=O)N2CCN(c3cc4c(cc3F)c(=O)c(C(=O)O)cn4C3CC3)CC2)c(OC)c1
inactive: T-47D breast 75% | BT-549 breast 95% | MDA-MB-435 melanoma 97.7% | SW-620 colon 105% | MCF7 breast 98.4% | HCT-116 colon 102% | HCC-2998 colon 118% | KM12 colon 91.1%

COc1ccc(/C(=N/O)c2cc(OC)c(OC)c(OC)c2)c(OC)c1N
active: MDA-MB-435 melanoma -42.3%
inactive: T-47D breast 27.2% | BT-549 breast 36.2% | SW-620 colon 17.4% | MCF7 breast 21% | HCT-116 colon 20.6% | HCC-2998 colon 73.4% | KM12 colon 23.8%

ClC1=C(Cl)C(Cl)=C(Cl)C1=Cc1ccc(Cl)cc1Cl
active: T-47D breast -0.12% | BT-549 breast -26.3% | MDA-MB-435 melanoma -52.4% | SW-620 colon -43.9% | MCF7 breast 4.25% | HCT-116 colon -55.5% | HCC-2998 colon -89.7% | KM12 colon -78.9%

NS(=O)(=O)c1ccc(NCC(=O)Nc2ccc(-c3nc4ccccc4s3)cc2)cc1
inactive: T-47D breast 46.4% | BT-549 breast 14.5% | MDA-MB-435 melanoma 77% | SW-620 colon 63.7% | MCF7 breast 27.6% | HCT-116 colon 25.1% | HCC-2998 colon 87.6% | KM12 colon 61.6%

COC1=CC(c2ccc[nH]2)=N/C1=C\c1[nH]c(C)c(CCCn2cc(CCCCCCCCC[C@@H]3Cc4cc(O)ccc4C4CC[C@]5(C)[C@@H](O)CC[C@H]5C43)nn2)c1C (stereo partly specified)
inactive: T-47D breast 38.4% | BT-549 breast 67.6% | MDA-MB-435 melanoma 72.4% | SW-620 colon 44.8% | MCF7 breast 16.4% | HCT-116 colon 37.3% | HCC-2998 colon 36.4% | KM12 colon 16.2%

COc1ccccc1CNCCCN1C(=O)c2ccc3c4c(ccc(c24)C1=O)C(=O)N(CCCNCCCCNCCCCN)C3=O
active: T-47D breast -1.05% | MDA-MB-435 melanoma -59.7% | SW-620 colon 2.99% | MCF7 breast -34.9% | HCT-116 colon 3.34% | HCC-2998 colon -4.93% | KM12 colon 5.46%
inactive: BT-549 breast 102%

Nc1c(C(=O)Nc2ccccc2)sc2nc3c(cc12)CN(Cc1ccccc1)CC3
inactive: T-47D breast 60.9% | BT-549 breast 50.8% | MDA-MB-435 melanoma 52.1% | SW-620 colon 76.9% | MCF7 breast 77.9% | HCT-116 colon 65.1% | HCC-2998 colon 79.1% | KM12 colon 56.4%

Cc1ccc2c(c1)C(=O)C(c1c(-c3[nH]c(=O)c4ccc(C)cc4c3O)c(O)c3ccccc3c1O)=NC2=O
active: SW-620 colon 7.11%
inactive: T-47D breast 11.9% | BT-549 breast 32.7% | MDA-MB-435 melanoma 30.7% | MCF7 breast 12.3% | HCT-116 colon 12.9% | HCC-2998 colon 62% | KM12 colon 18.5%
